Inconclusive results are not listed. The source made the active and inactive calls. The call rests on the fitted dose curve; in most records, active means well fitted inhibition curve with a large enough effect; inconclusive means small, poorly fitted or top-dose-only effect; inactive means flat fitted curve, though single readings scatter. *1 amine or outer side, *2 acyl side, *3 side chain or, on linkers, in order; H or OH if unused. Where a SMILES comes first, the peptide text is derived from it. [ ]: non-standard residue; d: D form. X13 = O=C(C(CC(O)CO)O[*:1])[*:2]; NMeV = CN[CH](C(=O)O)C(C)C; NMeA = CN[CH](C)C(=O)O; βAla = NCCC(=O)O
Assays:
CRL-7250 = normal cell line; assay: Cytotoxic Profiling of Annotated Libraries Using Quantitative High-Throughput Screening (AID 1296008); conditions: Five cell lines viability, CellTiter-Glo ATP luminescence, 48-72 h; max response: stronger effect = lower value; on max response: on the % scale 0 is the no-effect control and ±100 the full control effect
Method in brief: (§1)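 Cytotoxicity was measured as CellTiter-Glo ATP luminescence, read after 10 min at room temperature. Compound treatment of the cells lasted 48 or 72 hr at 37 degrees Celsius in a qHTS format.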

HEK293 = assay: as above; conditions: Five cell lines viability, CellTiter-Glo ATP luminescence, 48-72 h; max response: stronger effect = lower value
Method in brief: as §1

HaCat [1] = assay: as above; conditions: Five cell lines viability, CellTiter-Glo ATP luminescence, 48-72 h; max response: stronger effect = lower value
Method in brief: as §1

KB-3-1 = assay: as above; conditions: Five cell lines viability, CellTiter-Glo ATP luminescence, 48-72 h; max response: stronger effect = lower value
Method in brief: as §1

NIH3T3 = assay: as above; conditions: Five cell lines viability, CellTiter-Glo ATP luminescence, 48-72 h; max response: stronger effect = lower value
Method in brief: as §1

HACAT [2] = assay: qHTS assay to identify novel small-molecules to repurpose for Merkel cell carcinoma treatment (AID 1296009); conditions: MCC and control cell lines, CellTiter-Glo viability, 72 h; at 44.8 µM (top of the series) unless noted
Method in brief: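 Cell viability measured by CellTiter-Glo following 72 hr compound treatment at 37 degree celsius, with NPC and MIPE libraries tested in 8- and 11-point concentration series.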

Measured: max response
Further: nearly all actives have a fitted effect of over 60% in size.

C=C1C(O)CC2C(C(=O)O)=COC(OC3OC(CO)C(O)C(O)C3OC(=O)/C=C\c3ccc(O)cc3)C12 (stereo not drawn)
inactive: CRL-7250 0.287% | HEK293 -11.5% | HaCat [1] | KB-3-1 0.941% | NIH3T3 | HACAT [2] inactive [at 17.4 µM]

O=C(O)CCc1ccc(NCc2cccc3c2CCCN3CCOc2ccccc2)cc1F
inactive: CRL-7250 0.539% | HEK293 0.703% | HaCat [1] | KB-3-1 2.13% | NIH3T3 | HACAT [2]

Cc1cn(C[C@H](N)C(=O)O)c(=O)n(Cc2ccsc2C(=O)O)c1=O
inactive: CRL-7250 -3.54% | HEK293 -7.52% | HaCat [1] | KB-3-1 | NIH3T3 4.32% | HACAT [2]

CC1(C)CC[C@]2(C(=O)O[C@@H]3O[C@H](CO)[C@@H](O)[C@H](O)[C@H]3O)CC[C@]3(C)C(=CCC4[C@@]5(C)CC[C@H](OC6OC(C(=O)O)C(OC7OC(CO)C(O)C(O)C7O)C(O)C6O)C(C)(C)C5CC[C@]43C)C2C1 (stereo partly drawn)
inactive: CRL-7250 0.724% | HEK293 3.09% | HaCat [1] | KB-3-1 | NIH3T3 | HACAT [2] inactive [at 9.27 µM]

C[C@H]1[C@H](C)CC[C@]2(C(=O)OC3OC(CO)C(O)C(O)C3O)CC[C@]3(C(=O)O)C(=CCC4[C@@]5(C)CC[C@H](O[C@@H]6O[C@@H](C)[C@H](OC7OC(CO)C(O)C(O)C7O)[C@@H](O)[C@H]6O)C(C)(C)C5CC[C@]43C)[C@H]12 (stereo partly drawn)
inactive: CRL-7250 -1.78% | HEK293 2.35% | HaCat [1] | KB-3-1 | NIH3T3 -8.63% | HACAT [2] inactive [at 9.27 µM]

COc1cc(/C=C/C(=O)O[C@@H]2C[C@](O)(C(=O)O)C[C@@H](O)[C@H]2O)ccc1O
inactive: CRL-7250 -5.29% | HEK293 -0.759% | HaCat [1] | KB-3-1 | NIH3T3 1.32% | HACAT [2]

OC[C@@]1(O)CO[C@H](OC[C@H]2O[C@@H](OC(CCCCc3ccc(O)cc3)CCc3ccc(O)cc3)[C@H](O)[C@@H](O)[C@@H]2O)[C@@H]1O (stereo partly drawn)
inactive: CRL-7250 -9.7% | HEK293 -4.6% | HaCat [1] | KB-3-1 9.32% | NIH3T3 | HACAT [2] inactive [at 17.4 µM]

CC(=O)O[C@@H]1C=C2[C@H](CC[C@@]3(C)[C@@]2(O)CC[C@H]2Cc4c([nH]c5ccccc45)[C@@]23C)O[C@@H]1C(C)(C)O
inactive: CRL-7250 -3.54% | HEK293 -5.86% | HaCat [1] | KB-3-1 6.54% | NIH3T3 3.65% | HACAT [2] inactive [at 17.4 µM]

CC(C)c1cc2c(c(O)c1O)[C@@]13CCCC(C)(C)C1[C@@H](O)[C@@H]2OC3=O (stereo partly drawn)
inactive: CRL-7250 4.77% | HEK293 -8.48% | HaCat [1] | KB-3-1 7.44% | NIH3T3 | HACAT [2]

CC1(C)C2CC[C@]3(C)C(C(=O)C=C4[C@H]5C[C@@](C)(C(=O)O)CC[C@]5(C)CC[C@]43C)[C@@]2(C)CC[C@@H]1O (stereo partly drawn)
inactive: CRL-7250 | HEK293 -0.352% | HaCat [1] | KB-3-1 | NIH3T3 2.21% | HACAT [2] inactive [at 17.4 µM]

C=C(CC/C=C(\C)C(=O)O)C1(O)CC=C(C)CC1 (stereo not drawn)
inactive: CRL-7250 2.5% | HEK293 4.47% | HaCat [1] | KB-3-1 | NIH3T3 | HACAT [2]

C=C1C(OC(C)=O)C(=O)C2C(C)(C)C(O)CCC2(C)C1CC(OC(C)=O)/C(C)=C/COC(C)=O (stereo not drawn)
inactive: CRL-7250 -6.92% | HEK293 -10.7% | HaCat [1] | KB-3-1 5.46% | NIH3T3 -4.73% | HACAT [2] inactive [at 17.4 µM]

OCC(O)C(c1c[nH]c2ccccc12)c1c[nH]c2ccccc12 (stereo not drawn)
inactive: CRL-7250 | HEK293 -8.71% | HaCat [1] | KB-3-1 | NIH3T3 1.42% | HACAT [2]

CC/C=C/C=C/C1(C)OC(CC(CO)OC)=CC1=O (stereo not drawn)
inactive: CRL-7250 -6.3% | HEK293 -18.9% | HaCat [1] | KB-3-1 | NIH3T3 1.62% | HACAT [2]

C[C@]1(OC(=O)/C=C/c2ccc(O)cc2)C[C@@H](O)[C@]2(O)C=CO[C@@H](O[C@@H]3O[C@H](CO)[C@@H](O)[C@H](O)[C@H]3O)C12 (stereo partly drawn)
inactive: CRL-7250 4.79% | HEK293 -2.23% | HaCat [1] | KB-3-1 6.86% | NIH3T3 | HACAT [2] inactive [at 17.4 µM]

COC1OC(=O)C2=C1C1(C)CCCC(C)(C)C1CC2O (stereo not drawn)
inactive: CRL-7250 -6.21% | HEK293 1.96% | HaCat [1] | KB-3-1 | NIH3T3 | HACAT [2]

C=C(COC(=O)C(C)C)C1Oc2cc(C(C)=O)ccc2C1OC(=O)C(C)C (stereo not drawn)
inactive: CRL-7250 -10.7% | HEK293 1.24% | HaCat [1] | KB-3-1 4.68% | NIH3T3 0.455% | HACAT [2]

CCC(C)C1NC(=O)C2CCCN2C(=O)C(CC(O)CO)OC(=O)CCNC(=O)C(C)N(C)C(=O)C(C(C)C)N(C)C1=O (stereo not drawn) (cyclo([X13]PI[NMeV][NMeA][βAla]); configuration not given here)
inactive: CRL-7250 -8.24% | HEK293 2.6% | HaCat [1] | KB-3-1 9.21% | NIH3T3 | HACAT [2] inactive [at 17.4 µM]

O=C(CC1CC(c2ccc(F)cc2F)=NO1)N1CCOCC1 (stereo not drawn)
inactive: CRL-7250 -1.82% | HEK293 4.11% | HaCat [1] | KB-3-1 -13.2% | NIH3T3 -0.0344% | HACAT [2]

CC(=O)O[C@H]1C[C@@]2(C)[C@@H](CC[C@H]3[C@@]4(C)C=CC(=O)[C@@H](C)[C@@H]4[C@H](OC(C)=O)C(=O)[C@@]32C)/C1=C(\CCC=C(C)C)C(=O)O
inactive: CRL-7250 4.49% | HEK293 -0.998% | HaCat [1] | KB-3-1 5.79% | NIH3T3 -2.17% | HACAT [2] inactive [at 17.4 µM]

CC(C)=CC[C@H]1O[C@]2(O)C([C@H]3CCC4[C@@]5(C)CC[C@H](O[C@@H]6O[C@H](CO)[C@H](O)[C@H](O[C@@H]7O[C@H](CO)[C@@H](O)[C@H](O)[C@H]7O)[C@H]6O[C@@H]6O[C@@H](C)[C@H](O)[C@@H](O)[C@H]6O)C(C)(C)C5CC[C@@]4(C)[C@]3(C)[C@H]2O)[C@@]1(C)O (stereo partly drawn)
inactive: CRL-7250 0.206% | HEK293 2.46% | HaCat [1] | KB-3-1 9.9% | NIH3T3 0.989% | HACAT [2] inactive [at 9.27 µM]

O=C(C[C@@H]1C(C(=O)O)=CO[C@@H](O[C@@H]2O[C@H](CO)[C@@H](O)[C@H](O)[C@H]2O)/C1=C\CO)OCCc1ccc(O)c(O)c1
inactive: CRL-7250 -2.34% | HEK293 2.23% | HaCat [1] | KB-3-1 9.2% | NIH3T3 | HACAT [2] inactive [at 17.4 µM]

C/C(=C\CCC(C)(C)O)CCO[C@@H]1O[C@H](CO[C@@H]2O[C@@H](C)[C@H](O)[C@@H](O)[C@H]2O)[C@@H](O)[C@H](O)[C@H]1O
inactive: CRL-7250 | HEK293 -3.15% | HaCat [1] | KB-3-1 4.26% | NIH3T3 | HACAT [2] inactive [at 17.4 µM]

CC(=O)/C=C/C1(O)C(C)=CC(=O)CC1(C)C (stereo not drawn)
inactive: CRL-7250 -1.97% | HEK293 -3.4% | HaCat [1] | KB-3-1 -2.68% | NIH3T3 | HACAT [2]

C/C1=C\CC[C@]2(C)O[C@H]2C(=O)c2c(C)coc2C1
inactive: CRL-7250 1.23% | HEK293 -1.35% | HaCat [1] | KB-3-1 -3.14% | NIH3T3 | HACAT [2]

COC(=O)C1=COC(O[C@@H]2O[C@H](CO)[C@@H](O)[C@H](O)[C@H]2O)[C@@H]2[C@@](C)(O)[C@@H](OC(=O)/C=C/c3ccccc3)C[C@]12O (stereo partly drawn)
inactive: CRL-7250 1.9% | HEK293 -1.35% | HaCat [1] | KB-3-1 | NIH3T3 4.01% | HACAT [2] inactive [at 17.4 µM]

CC(C)C1NC(=O)C2CCCN2C1=O (stereo not drawn)
inactive: CRL-7250 | HEK293 0.78% | HaCat [1] | KB-3-1 | NIH3T3 | HACAT [2]

C[C@@H]1O[C@@H](O[C@H]2[C@@H]3C=CO[C@@H](O[C@@H]4O[C@H](CO)[C@@H](O)[C@H](O)[C@H]4O)[C@@H]3[C@@]3(CO)O[C@@H]23)[C@H](O)[C@H](OC(=O)/C=C/c2ccc(O)c(O)c2)[C@H]1O
inactive: CRL-7250 2.8% | HEK293 1.13% | HaCat [1] | KB-3-1 -0.915% | NIH3T3 | HACAT [2] inactive [at 17.4 µM]

N#Cc1cccc(-c2c[nH]c3ncnc(N4CCOCC4)c23)c1
inactive: CRL-7250 | HEK293 -6.95% | HaCat [1] | KB-3-1 -3.64% | NIH3T3 | HACAT [2]

COc1c2cc(c(O)c1OC)CCCCC(O)CCc1ccc(O)c-2c1 (stereo not drawn)
inactive: CRL-7250 -1.76% | HEK293 -0.95% | HaCat [1] | KB-3-1 2.35% | NIH3T3 -4.18% | HACAT [2]

O=C(O)CC1CCC(c2ccc(-c3ccc(Nc4ccc(C(F)(F)F)nc4)cn3)cc2)CC1 (stereo not drawn)
inactive: CRL-7250 3.84% | HEK293 -8.47% | HaCat [1] | KB-3-1 -6.84% | NIH3T3 2.56% | HACAT [2]

C[C@H]1CC[C@@]2(OC1)O[C@H]1CC3C4CC[C@H]5C[C@@H](O[C@@H]6O[C@H](CO)[C@H](O[C@@H]7O[C@H](CO)[C@@H](O)[C@H](O[C@@H]8OC[C@@H](O)[C@H](O)[C@H]8O)[C@H]7O[C@@H]7O[C@H](CO)[C@@H](O)[C@H](O)[C@H]7O)[C@H](O)[C@H]6O)[C@H](O)C[C@]5(C)C4=CC(=O)[C@]3(C)[C@H]1[C@@H]2C (stereo partly drawn)
inactive: CRL-7250 -0.886% | HEK293 3.61% | HaCat [1] | KB-3-1 | NIH3T3 | HACAT [2] inactive [at 9.27 µM]

C[C@@]12CC3(S(=O)(=O)O)OC(O1)[C@]1(COC(=O)c4ccccc4)[C@H]3C[C@]21O[C@@H]1O[C@H](CO)[C@@H](O)[C@H](O)[C@H]1O
inactive: CRL-7250 2.31% | HEK293 2.36% | HaCat [1] | KB-3-1 | NIH3T3 | HACAT [2] inactive [at 17.4 µM]

— PubChem BioAssay (NCATS)
